# TLR9-MyD88 block: inhibitors of human TLR9-MyD88 binding. CHO BLA complementation TLR9-MyD88, CCF4 FRET ratio. inhibition, % at 4.98 µM. 0.21% of 340,000 active. AID 504734;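 active = inhibition above the mean over all tested compounds plus 3 SD, cut at about 21% in these data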;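 also: 0% = DMSO only wells and 100% = clavulanate BLA inhibitor control wells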
# TMEM16A inh: inhibitors of mouse TMEM16A calcium-activated chloride channel; HEK293 TMEM16A/YFP iodide influx fluorescence, ionomycin; normalized B-score (activity score, 25-100; higher = stronger inhibition) at 10 µM; 1.2% of 310,000 active;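 active = ratio plate-corrected score three or more library SD toward inhibition, starting fluorescence score within five deviations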;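 also: score derived from kinetic fluorescence span divided by baseline fluorescence per well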
# ANO1 activ: mouse TMEM16A channel activation, primary screen; HEK293 TMEM16A/YFP-H148Q/I152L, iodide quench fluorescence; active compounds read low; B-score at 10 µM; 0.3% of 340,000 active; AID 623877;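 active = fluorescence-ratio B-score plate-corrected deviation score at least 3 library SD below zero, with starting fluorescence score within 5 deviations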;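 also: channel opened by trigger with iodide after compound preincubation; score built on the fluorescence ratio of max minus min over baseline; more negative score means more quench and so TMEM16A activation or potentiation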
# TLR4 MyD88 comp: TLR4-MyD88 interaction inhibition in cells; HeLa CL3-4 TLR4/MyD88 BLA complementation, FRET ratio; inhibition, % at 8.4 µM; 0.18% of 200,000 active; AID 861; in the data active = inhibition above about 25%;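 also: 0% = vehicle and 100% = reference inhibitor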
# m5-HT2A agonist: mouse HTR2A agonism via beta-arrestin recruitment; P35363; activation, % at 7.6 µM; CHO-K1 mHTR2A beta-arrestin complementation, luminescence; percent of 30 µM serotonin response; 0.66% of 360,000 active;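 active = activation above a run cutoff, the mean activation of all tested compounds plus 3 SD, cut at about 14% in these data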;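 also: 0% = plate median of compound wells and 100% = 30 µM serotonin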
# NOD2 RIPK2 PPI: inhibitors of human NOD2-RIPK2 interaction; O43353; CHO BLA complementation NOD2-RIPK2, CCF4 ratio; inhibition, % at 4.98 µM; 0.38% of 360,000 active; AID 624267; in the data active = inhibition above about 21%;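 also: 0% = vehicle only and 100% = reference blocker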
# TLR4-MyD88 conf: confirmation of human TLR4-MyD88 binding inhibitors; shares compounds with TLR4 MyD88 comp; HeLa CL3-4 BLA complementation, CCF4 FRET ratio; 50% of 350 active; inhibition, % at 8.4 µM;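 active = mean inhibition across three repeat runs above about 25% carried over from the earlier screen, limit read from the data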;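 also: plate controls were DMSO only for no effect and clavulanic acid blocking BLA at full dose for full effect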
# BLA inh HeLa: inhibits beta-lactamase activity, counter-screen to TLR4-MyD88 binding inhibitors. HeLa BLA reporter, CCF4 FRET ratio. 63% of 350 active. inhibition, % at 8.4 µM. shares compounds with TLR4 MyD88 comp;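 active = mean inhibition over three repeats above about 26% taken from the earlier screen, limit read from the data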;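 also: HeLa cells stably expressing beta-lactamase reporter as counterscreen for TLR4-MyD88 inhibitors; 0% = DMSO and 100% = clavulanic acid full inhibition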
# TLR9-MyD88 cf: confirmation of human TLR9-MyD88 binding inhibitors. shares compounds with TLR9-MyD88 block. CHO TLR9/MyD88 BLA complementation, CCF4 FRET ratio. inhibition, % at 4.98 µM. 51% of 680 active. AID 540250;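 active = mean inhibition across three repeats above about 21% taken from the earlier screen, limit read from the data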;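 also: blue over green emission ratio reports constitutive TLR9 MyD88 association via BLA complementation; 0% = DMSO vehicle wells and 100% = clavulanate BLA inhibitor wells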
# Target sequence (Q9NR96 whole entry, looked up): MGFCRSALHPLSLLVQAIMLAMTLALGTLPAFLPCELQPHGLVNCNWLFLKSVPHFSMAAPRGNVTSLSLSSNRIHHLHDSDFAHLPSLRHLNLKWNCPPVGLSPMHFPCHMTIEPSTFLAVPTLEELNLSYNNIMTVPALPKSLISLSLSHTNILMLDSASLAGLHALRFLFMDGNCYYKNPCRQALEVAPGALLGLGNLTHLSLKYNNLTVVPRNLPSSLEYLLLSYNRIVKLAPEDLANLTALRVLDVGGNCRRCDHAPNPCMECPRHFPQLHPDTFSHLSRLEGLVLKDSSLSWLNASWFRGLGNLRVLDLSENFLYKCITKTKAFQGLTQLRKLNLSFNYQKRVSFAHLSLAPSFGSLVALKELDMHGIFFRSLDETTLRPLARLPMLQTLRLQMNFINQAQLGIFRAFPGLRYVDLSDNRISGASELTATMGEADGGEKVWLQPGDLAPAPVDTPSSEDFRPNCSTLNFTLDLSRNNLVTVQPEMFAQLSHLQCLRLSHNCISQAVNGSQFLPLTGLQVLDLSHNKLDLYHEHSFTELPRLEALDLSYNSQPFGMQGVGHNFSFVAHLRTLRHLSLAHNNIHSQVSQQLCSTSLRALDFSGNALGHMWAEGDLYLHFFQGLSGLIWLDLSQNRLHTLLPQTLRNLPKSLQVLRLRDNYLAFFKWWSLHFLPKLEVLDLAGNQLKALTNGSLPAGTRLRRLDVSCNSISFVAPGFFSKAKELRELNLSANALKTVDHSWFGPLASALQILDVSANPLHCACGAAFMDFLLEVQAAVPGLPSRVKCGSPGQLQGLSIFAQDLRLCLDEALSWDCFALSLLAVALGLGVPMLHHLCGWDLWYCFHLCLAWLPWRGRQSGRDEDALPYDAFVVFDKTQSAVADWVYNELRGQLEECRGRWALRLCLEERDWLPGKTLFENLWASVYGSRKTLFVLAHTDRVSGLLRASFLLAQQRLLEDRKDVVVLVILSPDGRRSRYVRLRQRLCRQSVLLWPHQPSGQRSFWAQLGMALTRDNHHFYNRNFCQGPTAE
# BLA counter-1: counter-screen for TLR9-MyD88 inhibitors: non-selective beta-lactamase inhibitors; CHO-BLA cells, CCF4 FRET ratio, BLA reporter; AID 540251; shares compounds with TLR9-MyD88 block; 7% of 680 active; inhibition, % at 4.98 µM;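 active = mean inhibition above a 50% cutoff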;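 also: counterscreen of TLR9-MyD88 hits on CMV-driven BLA in CHO-K1 cells; 0% = DMSO alone and 100% = clavulanate blocking BLA; higher means less blue over green ratio so more BLA blockade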
# TLR9 CHO tox: counter-screen for TLR9-MyD88 inhibitors: cytotoxicity in CHO cells. shares compounds with TLR9-MyD88 block. luminescence. inhibition, % at 4.98 µM. 39% of 680 active; in the data active = inhibition above about 11%
# TMEM16A reconf: re-confirmation of mouse TMEM16A chloride channel inhibitors | shares compounds with TMEM16A inh | HEK293 TMEM16A/YFP-H148Q, iodide quench fluorescence; ionomycin added to raise cell calcium | inhibition, % at 10 µM | 39% of 2,300 active | AID 652189;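 active = mean duplicate percent inhibition, scaled so buffer wells are 0 and the reference blocker 100, over three buffer SD above buffer mean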
# TMEM16A Ca cntr: counter-screen for TMEM16A inhibitors: effect on calcium mobilization; 2% of 2,300 active; calcium response (% of ionomycin), % at 10 µM; shares compounds with TMEM16A inh; TMEM16A/YFP HEK293, Fluo4 calcium mobilization;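 active = duplicate-averaged calcium signal over 20% of the ionomycin maximum, relative to buffer baseline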;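 also: each well's signal is peak minus trough fluorescence divided by its pre-addition baseline; 0% = buffer wells and 100% = ionomycin wells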
# YFP-HEK293 quench: counter-screen for TMEM16A inhibitors: effect in parental YFP-HEK293 cells; YFP ratio F(max-min)/F0 at 10 µM; shares compounds with TMEM16A inh; 2,300 tested, under 10 active; iodide YFP quench, ionomycin;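 active = yellow fluorescent protein signal ratio exceeding the buffer control mean by over 5 SD of those controls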;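 also: ratio is mean of duplicate wells from kinetic YFP trace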
# ClC-1 inh: rat ClC-1 inhibition, TMEM16A specificity screen | CHO ClC-1-YFP, iodide influx fluorescence quench; iodide control reads 0, buffer control 100 | shares compounds with TMEM16A inh | ratio percent, % at 10 µM | 2,300 tested, under 10 active;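 active = duplicate-mean ratio percent above the mean of iodide-only control wells, which defines zero, plus 5 of their SD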;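 also: higher percent means stronger block of ClC-1 iodide influx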
# MOR ag counter: activates human mu opioid receptor in HTR2A counterscreen | activation, % at 9.3 µM | shares compounds with m5-HT2A agonist | 5.3% of 2,300 active | AID 624380 | U2OS OPRM1 beta-arrestin PathHunter, luminescence; DMSO 0%, DAMGO 9.3 µM 100%;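 active = mean activation above the mean of DMSO-only wells plus 3 SD, cut at about 0.5% in these data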
# HTR2A ag conf: mouse HTR2A agonism confirmed; activation, % at 7.6 µM; CHO-K1 PathHunter beta-arrestin recruitment, luminescence; DMSO 0%, 30 µM serotonin 100%; shares compounds with m5-HT2A agonist; 19% of 2,300 active;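 active = mean activation across triplicates above the hit threshold derived in the original primary screen, cut at about 15% in these data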
# NOD2-RIPK2 conf: confirmation of human NOD2-RIPK2 interaction inhibitors | 70% of 1,200 active | CHO cells, NOD2-RIPK2 BLA complementation, CCF4 FRET | inhibition, % at 4.98 µM | shares compounds with NOD2 RIPK2 PPI;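 active = mean inhibition across replicates above a set limit taken from the earlier primary screen, cut at about 21% in these data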;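 also: 0% = DMSO-only wells and the high end = clavulanate BLA-blocked wells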
# BLA counter-2: NOD2-RIPK2 counterscreen BLA reporter activity; shares compounds with NOD2 RIPK2 PPI; 57% of 1,200 active; AID 624371; CHO BLA reporter, CCF4 FRET ratio; inhibition, % at 4.98 µM;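 active = mean inhibition above the low-control mean inhibition plus three low-control SD, cut at about 11% in these data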;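 also: 0% = DMSO only wells and 100% = clavulanate high control wells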
# * hit, by the source's call; i = inactive; . = not tested or not shown. This is a sample that favours compounds with a hit; in the whole collection about 2.4% have one here.
SMILES,TLR9-MyD88 block,TMEM16A inh,ANO1 activ,TLR4 MyD88 comp,m5-HT2A agonist,NOD2 RIPK2 PPI,TLR4-MyD88 conf,BLA inh HeLa,TLR9-MyD88 cf,BLA counter-1,TLR9 CHO tox,NOD2-RIPK2 conf,BLA counter-2,others
CCCn1c(N)c(C(=O)CSc2nnc(C3CC3)n2Cc2ccccc2)c(=O)[nH]c1=O,-3,i,i,11,-5,-7,.,.,.,.,.,.,.,
O=C(Nc1nc(-c2ccccc2)cs1)c1ccccc1NS(=O)(=O)c1ccc(F)cc1,5,100*,i,26*,4,3,3,4,.,.,.,.,.,TMEM16A reconf=78%*;TMEM16A Ca cntr=i;YFP-HEK293 quench=-1.2;ClC-1 inh=-32
CCN(CC)c1ccc2cc(-c3nc4ccccc4n3C)c(=O)oc2c1,33*,i,i,49*,-1,44*,58*,87*,41*,49,39*,69*,75*,
Cc1ccc(NC(=O)COc2coc(CN3c4ccccc4CC3C)cc2=O)c(C)c1 (configuration not stated),-1,i,i,.,5,1,.,.,.,.,.,.,.,
COc1ccc(Cn2cc3c(-c4ccc(F)cc4)nnc-3c3cc(OC)c(OC)cc32)cc1,50*,i,i,28*,-6,63*,25*,41*,31*,35,-1,66*,72*,
COc1ccc(/C=N/N=C/c2ccc(OC)c(OC)c2)cc1OC,4,i,i,-2,-2,3,.,.,.,.,.,.,.,
Oc1c(Cl)cc(Cl)cc1/C=C/c1ccc2cccc(O)c2n1,27*,i,i,34*,-3,37*,19,43*,20,18,-8,47*,54*,
O=c1c2ccccc2nc(/C=C/c2c[nH]c3ccccc23)n1CCO,-5,i,i,26*,15*,4,-4,6,.,.,.,.,.,MOR ag counter=-1;HTR2A ag conf=3
Cc1cc(C)c(C#N)c(SCSCc2ccccc2)n1,-5,i,i,1,-2,-7,.,.,.,.,.,.,.,
COc1ccc(NC(=O)CSCC(=O)NCc2ccco2)cc1,-7,i,i,.,3,2,.,.,.,.,.,.,.,
Nc1cccc2c1C(=O)N(CC(=O)NC13CC4CC(CC(C4)C1)C3)C2=O,19,i,i,31*,3,39*,18,37*,.,.,.,44*,47*,
CCN(CC)c1ccc(/C=c2\sc3nc4ccccc4n3c2=O)c(O)c1,34*,.,i,30*,5,37*,20,50*,21*,37,8,46*,56*,
Cc1cc(=O)oc2cc(OCC(=O)OCC(=O)N(CCC#N)c3ccccc3)ccc12,6,i,i,8,-5,8,.,.,.,.,.,.,.,
Nc1c(C(=O)Nc2nc3ccccc3s2)sc2nc(-c3cccs3)ccc12,25*,i,i,65*,1,-8,48*,77*,48*,48,42*,.,.,TMEM16A reconf=i;TMEM16A Ca cntr=i;YFP-HEK293 quench=-0.62;ClC-1 inh=20
CC(=O)Nc1nc2ccc(C(=O)NCCOC(=O)C3CCCCC3)cc2s1,4,i,i,9,-3,10,.,.,.,.,.,.,.,
O=C(C1=NN(c2ccccc2)C2C(=O)N(c3ccccc3Cl)C(=O)C12)c1ccccc1 (configuration not stated),28*,i,i,38*,3,42*,21,27*,17,16,-3,47*,48*,
CC1CC(C)CN(CCOc2ccc(Cl)cc2Cl)C1 (configuration not stated),-7,i,i,0,-8,6,.,.,.,.,.,.,.,
COc1ccc(-c2sc3ccc(N4CCOCC4)cc3c2C#CC2(O)CCCCC2)cc1,-1,.,i,.,-6,-2,.,.,.,.,.,.,.,
O/N=C/c1ccccc1Oc1ccc(Cl)cc1,10,i,i,3,-5,-8,.,.,.,.,.,.,.,
C=C(C)c1cccc(C(C)(C)NC(=O)N2CCN(c3ccc(OC)cc3)CC2)c1,7,i,i,-1,1,2,.,.,.,.,.,.,.,
N#CC1c2ccccc2C=CN1C(=O)N(c1ccccc1)c1ccccc1 (configuration not stated),-4,.,i,.,-1,-10,.,.,.,.,.,.,.,

# Source: PubChem BioAssay
